Activity calls are given as the source filed them.
What was measured:
[1] = test system: PRMT1 (protein arginine N-methyltransferase 1); test: small molecules binding arginine methyltransferase PRMT1 – biochemical, small-molecule microarray, 635 nm fluorescence, primary screen (AID 1088); conditions: higher = more signal;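 further: binding of Prmt1 protein to compounds spotted on small-molecule microarray slides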
[2] = growth effects on S. cerevisiae YJM789 – YJM789 clinical isolate, OD600, 24 h, basal, primary screen (AID 1089); conditions: higher = more signal, called active from +8 up or from −8 down;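 further: growth of clinical yeast isolate S. cerevisiae YJM 789 seeded 1000 cells per well; test concentration not given here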
[3] = S. pombe growth modifiers, basal conditions – strain 972, OD600, 24 h, no modulator, primary screen (AID 1090);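 further: basal condition with compound alone and no growth modifier present; test concentration not given here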; conditions: S. pombe 972 growth, higher = more signal, called active from +8 up or from −8 down
[4] = budding yeast growth modifiers under rapamycin – strain BY4716, OD600, 96 h, primary screen (AID 1091); further: test concentration not given here; conditions: S. cerevisiae BY4716 + rapamycin, higher = more signal, called active from +8 up or from −8 down
[5] = target: Torsin-1A-interacting protein 2 (Homo sapiens) (UniProt Q8NFQ8); test: small molecules binding lysate-expressed LULL1 – cell lysate, human LULL1 lysate, 635/667 nm fluorescence, primary screen (AID 1092); conditions: small-molecule microarray, hLULL1 lysate binding, 635 nm fluorescence; higher = more signal;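 further: probe is lysate of COS7 cells overexpressing human LULL1; score merges per-feature 667 nm fluorescence with signal-to-noise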
Sequence of Torsin-1A-interacting protein 2 (Homo sapiens) (Q8NFQ8 whole entry, looked up): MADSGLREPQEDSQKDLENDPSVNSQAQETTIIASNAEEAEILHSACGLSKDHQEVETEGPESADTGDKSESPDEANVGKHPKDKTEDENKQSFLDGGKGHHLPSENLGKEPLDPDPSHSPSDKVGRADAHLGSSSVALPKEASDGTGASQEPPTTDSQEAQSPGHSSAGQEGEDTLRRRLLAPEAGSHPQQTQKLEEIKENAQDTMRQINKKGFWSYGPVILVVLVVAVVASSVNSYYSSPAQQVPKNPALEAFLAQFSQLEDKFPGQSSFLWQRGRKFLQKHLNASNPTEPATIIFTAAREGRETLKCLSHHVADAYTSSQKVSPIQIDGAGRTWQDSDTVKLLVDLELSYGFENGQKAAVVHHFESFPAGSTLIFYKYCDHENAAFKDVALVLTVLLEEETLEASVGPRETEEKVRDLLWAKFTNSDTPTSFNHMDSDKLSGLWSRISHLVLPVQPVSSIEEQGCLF

[6] = optical density change of DRC41 E. coli – strain DRC41, OD650, 24 h, E. coli filamentation project, primary screen (AID 1093);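 further: MC1000 strain lacking acrAB efflux and sulA so SOS filamentation is blocked; test concentration not given here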; conditions: E. coli DRC41 growth, higher = more signal, called active from +8 up or from −8 down
[7] = probe aLefty2 binding to arrayed compounds – biochemical, biotinylated probe, 635/667 nm fluorescence, primary screen (AID 1094); conditions: small-molecule microarray, higher = more signal;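 further: score merges spot fluorescence near 667 nm with spot signal-to-noise ratio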
[8] = test system: Noggin (protein binding on small-molecule microarray); test: small molecules binding Noggin protein – biochemical, 635/667 nm fluorescence, primary screen (AID 1095); conditions: 635 nm fluorescence, higher = more signal;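 further: score merges 667 nm feature fluorescence with signal to noise over triplicate slides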
[9] = target: Neurogenic locus notch homolog protein 3 (Homo sapiens) (UniProt Q9UM47); test: small molecules binding NOTCH3 protein – biochemical, 635/667 nm fluorescence, primary screen (AID 1096); conditions: small-molecule microarray, 635 nm fluorescence, higher = more signal
Sequence of Neurogenic locus notch homolog protein 3 (Homo sapiens) (Q9UM47 whole entry, looked up): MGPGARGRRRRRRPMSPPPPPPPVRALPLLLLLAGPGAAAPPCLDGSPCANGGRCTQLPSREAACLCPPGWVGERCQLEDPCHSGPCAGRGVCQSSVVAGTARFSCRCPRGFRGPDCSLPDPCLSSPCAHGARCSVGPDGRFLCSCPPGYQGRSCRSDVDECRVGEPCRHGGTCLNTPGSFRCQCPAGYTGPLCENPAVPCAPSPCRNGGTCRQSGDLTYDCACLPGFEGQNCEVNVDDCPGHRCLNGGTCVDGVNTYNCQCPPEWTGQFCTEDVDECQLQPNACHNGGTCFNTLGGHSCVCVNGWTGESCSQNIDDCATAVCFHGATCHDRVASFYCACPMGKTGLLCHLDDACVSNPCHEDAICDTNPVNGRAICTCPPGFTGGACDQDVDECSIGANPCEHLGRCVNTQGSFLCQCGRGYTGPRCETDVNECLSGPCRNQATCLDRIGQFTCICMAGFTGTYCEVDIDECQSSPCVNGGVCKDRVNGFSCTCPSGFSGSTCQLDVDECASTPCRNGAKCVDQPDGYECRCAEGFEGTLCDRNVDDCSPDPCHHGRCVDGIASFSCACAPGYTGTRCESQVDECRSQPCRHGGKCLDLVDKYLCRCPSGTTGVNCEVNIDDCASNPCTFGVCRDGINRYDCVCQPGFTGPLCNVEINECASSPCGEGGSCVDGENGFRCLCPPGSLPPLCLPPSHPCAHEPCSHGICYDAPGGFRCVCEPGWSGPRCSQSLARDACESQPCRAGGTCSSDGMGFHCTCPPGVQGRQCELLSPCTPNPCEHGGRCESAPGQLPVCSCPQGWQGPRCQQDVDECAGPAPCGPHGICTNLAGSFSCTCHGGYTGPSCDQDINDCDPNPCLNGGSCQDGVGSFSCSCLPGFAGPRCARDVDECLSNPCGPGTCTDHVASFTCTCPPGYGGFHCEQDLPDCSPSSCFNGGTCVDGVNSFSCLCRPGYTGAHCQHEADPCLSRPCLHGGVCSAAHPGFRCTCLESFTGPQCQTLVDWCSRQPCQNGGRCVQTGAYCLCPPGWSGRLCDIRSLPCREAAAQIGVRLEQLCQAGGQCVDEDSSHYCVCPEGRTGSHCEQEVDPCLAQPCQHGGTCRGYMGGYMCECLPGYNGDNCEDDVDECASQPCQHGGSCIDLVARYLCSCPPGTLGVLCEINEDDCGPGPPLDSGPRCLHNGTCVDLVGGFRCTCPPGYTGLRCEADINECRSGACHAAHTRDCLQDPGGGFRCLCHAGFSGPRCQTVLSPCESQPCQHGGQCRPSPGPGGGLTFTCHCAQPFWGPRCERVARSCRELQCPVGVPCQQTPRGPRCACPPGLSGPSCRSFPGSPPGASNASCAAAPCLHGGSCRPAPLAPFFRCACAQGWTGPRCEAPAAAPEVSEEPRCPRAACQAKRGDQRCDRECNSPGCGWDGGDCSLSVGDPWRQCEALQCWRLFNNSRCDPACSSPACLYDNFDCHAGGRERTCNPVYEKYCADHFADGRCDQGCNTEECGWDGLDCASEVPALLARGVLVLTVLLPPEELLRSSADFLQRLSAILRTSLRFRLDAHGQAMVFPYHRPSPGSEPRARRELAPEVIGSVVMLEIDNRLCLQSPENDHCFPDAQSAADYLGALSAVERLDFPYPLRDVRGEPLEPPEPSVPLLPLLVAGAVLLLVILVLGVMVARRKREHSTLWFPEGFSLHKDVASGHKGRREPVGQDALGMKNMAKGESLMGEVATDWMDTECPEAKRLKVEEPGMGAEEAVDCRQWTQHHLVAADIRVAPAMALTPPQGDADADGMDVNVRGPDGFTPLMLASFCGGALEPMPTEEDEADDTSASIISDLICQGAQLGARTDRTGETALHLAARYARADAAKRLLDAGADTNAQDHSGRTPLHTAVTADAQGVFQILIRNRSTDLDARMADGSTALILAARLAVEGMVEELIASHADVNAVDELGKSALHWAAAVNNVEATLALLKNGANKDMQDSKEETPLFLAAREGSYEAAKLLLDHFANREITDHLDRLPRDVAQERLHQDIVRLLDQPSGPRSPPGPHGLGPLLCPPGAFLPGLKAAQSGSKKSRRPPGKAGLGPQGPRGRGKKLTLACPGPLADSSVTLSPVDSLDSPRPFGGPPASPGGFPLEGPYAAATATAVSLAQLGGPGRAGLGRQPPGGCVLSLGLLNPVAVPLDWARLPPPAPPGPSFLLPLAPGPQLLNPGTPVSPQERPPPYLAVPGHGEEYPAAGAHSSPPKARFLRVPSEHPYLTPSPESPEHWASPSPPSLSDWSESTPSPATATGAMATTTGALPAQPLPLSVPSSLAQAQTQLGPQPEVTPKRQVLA

[10] = probe aEGFR binding to arrayed compounds – biochemical, biotinylated probe, 635/667 nm fluorescence, primary screen (AID 1097); conditions: small-molecule microarray, higher = more signal;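 further: probe is a biotinylated anti-EGFR antibody binding compounds printed on slides; score combines fluorescence near 667 nm and signal to noise of each spot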

Structure (SMILES) | composite z-score [1] | z-score [2] | z-score [3] | z-score [4] | composite z-score [5] | z-score [6] | composite z-score [7] | composite z-score [8] | composite z-score [9] | composite z-score [10]
CO[C@@H]1COC(=O)CC=C[C@@H](C)COC(=O)[C@H](COCc2ccccc2)NC(=O)CC=C[C@H]1C | 0.943 | 0.847 (inactive) | -0.584 (inactive) | 0.736 (inactive) | -0.914 | 0.154 (inactive) | -0.183 | 1.71 | -0.551 | -0.0899
O=C1O[C@@H](c2ccccc2)[C@@H](c2ccccc2)N2[C@@H](c3ccccc3OCCO)[C@]3(C(=O)Nc4ccc(C#CCCO)cc43)[C@@H](C(=O)O)[C@H]12 | 1.54 | 1.14 (inactive) | -0.82 (inactive) | -0.103 (inactive) | 2.47 | 0.481 (inactive) | -0.3 | 0.573 | 1.12 | -0.352
COC(=O)[C@H]1COC(c2ccc(OCCCO)cc2)=N1 | -0.152 | -0.488 (inactive) | -0.888 (inactive) | -0.606 (inactive) | 3.59 | 0.332 (inactive) | 0.267 | -0.37 | -0.607 | -0.0947
CCOC(=O)[C@H](Cc1ccccc1)NC(=O)CCC1CC(OC(=O)NCc2ccc3c(c2)OCO3)CC2(CCCC(COC(=O)NCc3ccccc3)O2)O1 (stereo not given in full) | 1.06 | 0.284 (inactive) | 0.158 (inactive) | 0.942 (inactive) | 1.27 | 0.641 (inactive) | -0.0174 | 0.573 | 0.941 | -0.0084
CC(=O)O[C@H]1C2=C(C(=O)[C@@H]3O[C@@H]31)[C@H]1C(C)O[C@@H]2[C@@]23C(=O)[C@@H]4O[C@@H]4[C@@H](O)C2=CO[C@H](C)[C@@H]13 (stereo not given in full) | 0.417 | 0.014 (inactive) | -0.361 (inactive) | 0.465 (inactive) | -0.0273 | 0.16 (inactive) | -0.265 | -0.0408 | 0.0275 | -0.0671
COCCCNC(=O)[C@@]1(CCS(=O)(=O)c2ccccc2)N=C(c2ccc(OCCCO)cc2)O[C@H]1c1ccccc1 | 1.38 | -0.67 (inactive) | -0.692 (inactive) | -0.757 (inactive) | 3.43 | 2.54 (inactive) | 0.888 | 0.0483 | -0.0936 | 0.592
CC(C)=CCCC(C)=CCON=C1[C@H]2CCn3c(=O)n(Cc4cc5c(cc4Cl)OCO5)c(=O)n3[C@H]2[C@H](O)[C@@H]2O[C@H]12 | -0.477 | 0.175 (inactive) | -0.105 (inactive) | 0.545 (inactive) | -0.658 | -0.996 (inactive) | 0.0392 | 0.482 | 0.554 | 0.112
CC(C)CON=C1C[C@@H](O)[C@@H](O)[C@@H]2[C@@H]3C(=O)N(Cc4ccccc4)C(=O)[C@@H]3CC[C@@H]12 | 0.517 | -0.443 (inactive) | -0.264 (inactive) | -0.682 (inactive) | 0.434 | 0.354 (inactive) | -0.099 | 0.484 | 0.59 | -0.0679
CC(C)CON=C1C[C@@H](O)[C@@H](O)[C@@H]2[C@@H]3C(=O)N([C@@H](C)c4ccccc4)C(=O)[C@@H]3CC[C@H]12 | 1.54 | 0.466 (inactive) | 0.443 (inactive) | -0.0803 (inactive) | 2.73 | 0.0955 (inactive) | -0.128 | 1.12 | 1.08 | -0.0146
COC(=O)CC=C[C@@H](C)[C@@H](C=NO[C@H](C)c1cn([C@@H]2COC[C@H]2O)nn1)OC | 1.35 | 0.212 (inactive) | 0.189 (inactive) | -0.266 (inactive) | 0.965 | 0.135 (inactive) | -0.156 | 0.359 | 0.484 | 0.0009
CCOC(=O)NN=C1C[C@@H](O)[C@@H](O)[C@@H]2[C@@H]3C(=O)N(CC)C(=O)[C@@H]3CC[C@@H]12 | 0.268 | -0.846 (inactive) | 0.0572 (inactive) | -0.293 (inactive) | 1.31 | -0.319 (inactive) | -0.176 | 0.299 | 0.905 | 0.0082
c1ccc(C2NCCc3c2[nH]c2ccccc32)cc1 (stereo not given) | -0.339 | -0.272 (inactive) | -2.36 (inactive) | -0.962 (inactive) | 0.872 | -0.937 (inactive) | -0.126 | 0.388 | -0.246 | 0.122
COC(=O)CC=C[C@@H](C)[C@H](OC)c1ccccc1Br | 0.0909 | 0.703 (inactive) | -0.636 (inactive) | -0.417 (inactive) | 0.154 | 0.469 (inactive) | -0.188 | 0.462 | -0.105 | -0.113
O=C1[C@H]2[C@H]3[C@H](O)[C@H](O)CC(=NO[C@@H]4O[C@H](CO)[C@@H](O)[C@H](O)[C@H]4O)[C@@H]3CC[C@H]2C(=O)N1Cc1ccccc1 | 0.346 | -0.3 (inactive) | -0.13 (inactive) | -0.556 (inactive) | 0.218 | 0.0628 (inactive) | -0.103 | 0.574 | 0.433 | 0.0673
COc1ccc(O[C@H]2C=C[C@@H](c3ccccc3)O[C@@H]2CON=C[C@@H](C)[C@H](OCc2ccccc2)C(C)C)cc1 | -0.28 | 0.706 (inactive) | -0.564 (inactive) | 0.314 (inactive) | -1.14 | -0.349 (inactive) | -0.235 | -0.347 | -1.27 | -0.241
CCOC(=O)[C@H](CC(C)C)NC(=O)CCC1CC(OC(=O)NCCc2ccc(F)cc2)CC2(CCCC(COC(=O)NCc3ccccc3)O2)O1 (stereo not given in full) | 1.57 | -0.341 (inactive) | -0.265 (inactive) | 0.707 (inactive) | 2.24 | -0.206 (inactive) | -0.0778 | 1.46 | 0.828 | 0.0338
CC(C)=C1C(=O)C(c2ccccc2)=C2CN3C(=O)N(CCc4ccccc4)C(=O)[C@]3(Cc3ccc(F)cc3)[C@H]21 | 1.11 | -0.129 (inactive) | -0.0353 (inactive) | 0.135 (inactive) | 2.04 | -1.7 (inactive) | 0.253 | -1.25 | -1.3 | 0.119
COc1ccc(O[C@H]2C=C[C@@H](c3ccccc3)O[C@@H]2COC(=O)N2CCCCC2)cc1 | 0.38 | 0.523 (inactive) | -0.897 (inactive) | 0.156 (inactive) | -0.616 | 0.555 (inactive) | 0.0116 | 0.0935 | -1.08 | -0.0527
COC(=O)[C@H](C)NC(=O)[C@@H](C)CO | 1.46 | 0.0198 (inactive) | -0.0164 (inactive) | 0.669 (inactive) | 1.68 | -0.8 (inactive) | -0.0607 | 0.67 | 1.07 | -0.0578
CCN1C(=O)[C@H]2[C@H]3[C@H](O)[C@H](O)CC(=NOCC=C(C)CCC=C(C)C)[C@H]3CC[C@H]2C1=O | 1.56 | -0.541 (inactive) | 0.0853 (inactive) | -1.11 (inactive) | 1.52 | 0.707 (inactive) | -0.0355 | 1.32 | 1.13 | 0.186
CO[C@@H]1COC(=O)CC=C[C@@H](C)[C@@H]2C=C[C@H](O)[C@@H](COC(=O)[C@H](C)NC(=O)CC=C[C@H]1C)O2 | 1.54 | -0.653 (inactive) | -0.465 (inactive) | -1.36 (inactive) | -0.75 | 0.0967 (inactive) | -0.212 | 1.42 | 0.868 | 0.0231
C[C@@H](c1ccccc1)N1C(=O)[C@H]2[C@H]3[C@H](O)C=CC(=O)[C@@H]3CC[C@H]2C1=O | 0.595 | -0.432 (inactive) | -0.271 (inactive) | -0.402 (inactive) | -0.309 | 0.372 (inactive) | -0.252 | 0.421 | 0.698 | -0.0649
O[C@@H](Cc1ccccc1)[C@H]1C2C=CCCC(c3ccccc3)=C2CN1Cc1cccc(Cl)c1 (stereo not given in full) | 1.44 | -0.122 (inactive) | -3.65 (inactive) | -1.09 (inactive) | 1.73 | 2.78 (inactive) | -0.106 | 0.96 | 1.12 | -0.0549
O=C1[C@H]2[C@H]3[C@H](O)[C@H](O)CC(=NOC[C@@H](O)COCc4ccco4)[C@@H]3CC[C@H]2C(=O)N1c1ccc(F)cc1F | 0.601 | -0.236 (inactive) | 0.0766 (inactive) | -1.25 (inactive) | -1.34 | 0.363 (inactive) | -0.223 | 1.01 | 0.0986 | -0.0828
CCc1cc2c(nc1CC)CCN(CCC(C)=NO[C@@H](C)c1cc(-c3c(C)cc(C)cc3C)no1)C2 | 0.608 | -0.889 (inactive) | -6.86 (inactive) | -1.26 (inactive) | 0.468 | -0.0254 (inactive) | -0.0765 | 0.343 | -1.5 | -0.172
COC(=O)[C@H](C)NC(=O)CCC1CC(OC(=O)NCc2ccc3c(c2)OCO3)CC2(CCCC(COC(=O)NCCOc3ccccc3)O2)O1 (stereo not given in full) | 1.55 | -1.31 (inactive) | 0.26 (inactive) | 0.303 (inactive) | 1.57 | -1.16 (inactive) | -0.147 | 0.737 | 1.07 | -0.165
CCCC[C@@H](O)C1=C(C)C[C@H]2C(=O)N(Cc3ccccc3)C(=O)[C@H]2[C@H]1CO | 0.18 | -0.812 (inactive) | -2.19 (inactive) | 0.0211 (inactive) | -0.463 | 0.706 (inactive) | -0.0998 | 0.283 | 0.15 | -0.159
